Screening results deposited in PubChem BioAssay by several laboratories.
Sampled rows, rich in hits. Any-hit rate of the full collection: about 2%.
PfHsp40 rescue – rescue of PfHsp40-mediated yeast toxicity. growth rescue, % at 12.5 µM. actives 0.68% (n = 340,000). S. cerevisiae expressing PfHsp40, growth rescue, ATP luminescence. AID 504582; in the data active means growth rescue above about 28%, passing the limit was not always enough;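 further: yeast W303a lacking pdr1 and pdr3 grown in galactose medium; growth measured after three days at 30 °C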
BJeLR viability – kills HRASV12-expressing BJeLR cells; BJeLR (HRASV12) viability, CellTiter-Glo ATP luminescence, 48 h; inhibition, % (no concentration beside the values); actives 0.17% (n = 300,000); AID 1554; in the data active means inhibition above about 50%
CCHFV vOTU inh – CCHFV vOTU protease inhibition; Pep-AMC fluorescence; inhibition, % at 11.5 µM; actives 0.55% (n = 370,000); AID 651958; in the data active means inhibition above about 30%; further: 0% = vehicle wells with enzyme and 100% = no enzyme wells
PrPC surface inh – inhibitors of human cell surface prion protein PrPC; AID 720596; actives 0.43% (n = 370,000); inhibition, % at 13.8 µM; TR-FRET read-out; P04156; in the data active means inhibition above about 24%; further: 0% = median of the test wells and 100% = reference compound wells
Y pestis TopoI – blocks Yersinia pestis topoisomerase I activity; Y. pestis Topo-I cleavage product accumulation, plate reader; activity, % at 10 µM; actives 0.064% (n = 360,000); in the data active means activity above about 50%, passing the limit was not always enough
PrP UTR inh – suppresses PrP 5' UTR mRNA reporter expression; cell-based PrP 5' UTR mRNA reporter, plate reader; inhibition, % (test concentration not listed); actives 0.35% (n = 340,000); AID 488862; in the data active means inhibition above about 52%; further: 0 = median of the neutral control wells
PrPC confirm – confirmation of inhibitors of cell surface human prion protein; shares compounds with PrPC surface inh; cell surface PrPC level, TR-FRET; inhibition, % at 13.8 µM; actives 65% (n = 1,500); AID 743200; in the data active means inhibition above about 25%
LD9 tox – counter-screen for PrPc inhibitors: cytotoxicity in LD9 cells | actives 29% (n = 1,500) | luminescence viability | shares compounds with PrPC surface inh | inhibition, % at 13.8 µM | AID 743201; in the data active means inhibition above about 9.5%
Numbers without * were called inactive; nt = no result given; ! = not active in a repeat.

SMILES	PfHsp40 rescue	BJeLR viability	CCHFV vOTU inh	PrPC surface inh	Y pestis TopoI	PrP UTR inh	PrPC confirm	LD9 tox
CC(C)c1nc(SCC(=O)Nc2ccc(N(C)C)cc2)c2ccccc2n1	0.2	-2.1	9.0	79.0*	4.9	-37.7	93.3*	-5.1
COc1ccc(-c2ccccc2C2Cc3nnccc3CN2)cc1 (stereo not given)	nt	nt	9.5	1.0	nt	nt	nt	nt
CCCOC(=O)c1cc(-c2ccc(/C=C3/C(=O)N(C)C(=O)C(C#N)=C3C)o2)ccc1Cl	1.6	nt	nt	nt	1.5	-52.2	nt	nt
CCCC[C@H]1C2CC(OC(=O)NCCCc3ccccc3)C(C2)[C@H]2CCCCN21 (stereo not given in full)	nt	nt	0.1	3.6	nt	nt	nt	nt
O=C(Nc1ccccc1C(F)(F)F)OC1CC2CC1[C@H]1CCCCN1C2 (stereo not given in full)	nt	nt	-6.7	-6.7	nt	nt	nt	nt
CC[C@H](C)[C@@H]1NC(=O)[C@@H](CC(C)C)NC(=O)[C@H](C(C)C)NC(=O)[C@H]2CSSC[C@H](NC1=O)C(=O)N2	nt	nt	-30.4	40.9*	nt	nt	46.7*	98.9*
O=C(N1CCC(Cc2ccccc2)CC1)n1ncc(C(O)(c2ccccc2)c2ccccc2)n1	nt	nt	nt	10.7	nt	nt	nt	nt
O=C(NCc1ccco1)O[C@@H]1CC[C@@]23CCCN2C(=O)CCC[C@H]3C1	nt	nt	nt	5.3	nt	nt	nt	nt
c1ccc(Nc2ccc(Nc3ccccc3)cc2)cc1	0.5	nt	1.4	-4.0	-6.3	-40.5	nt	nt
C#CCn1c(=NC(=O)c2ccc(Br)s2)sc2cccc(OC)c21	-0.1	-2.9	-10.4	29.8*	-2.0	-68.2	81.3*	2.5
COC(=O)Nc1ccc(S(=O)(=O)N2c3ccccc3CCC2C)cc1 (stereo not given)	0.6	24.1	16.7	28.3*	-3.9	-39.6	7.8	3.6
Cn1c(=O)c([N+](=O)[O-])c(Cl)c2ccccc21	-0.5	14.2	-9.4	57.0*	10.2	-19.9	50.1*	98.0*
CC(=O)c1ccc(Nc2nc(C(N)C3CCCCC3)cs2)cc1 (stereo not given)	nt	nt	8.8	29.4*	-1.1	nt	39.1*	3.6
O=C(NNc1ccc(-c2csnn2)cc1)c1cc(Cl)cc(Cl)c1	nt	-7.2	0.3	26.6*	-4.4	nt	31.9*	-1.6
COc1ccc(NCC(=O)Nc2cc(S(=O)(=O)N3CCOCC3)ccc2N2CCOCC2)c(OC)c1	-0.4	4.5	0.4	24.8*	12.6	-25.9	-0.1	-0.4
O=C(NC(C(=O)N/N=C/c1cccc2ccccc12)c1n[nH]c(=O)c2ccccc12)c1ccccc1 (stereo not given)	1.3	4.4	7.7	-6.4	36.2	-26.0	nt	nt
CC(=O)c1sc(NC(=O)C(C)C)nc1C	-0.1	-2.4	11.0	33.4*	-4.2	-20.2	35.4*	-3.1
CN=C(Nc1ccc(Cl)cc1)c1cccc(C(F)(F)F)c1	1.7	1.0	-2.8	8.7	11.5	-40.5	nt	nt
CCCCCCCCN1C(=O)[C@H](CC(=O)NCCCOCCCC)C[C@@]2(C(=O)OC)CC(C)(C)CC=C12	nt	nt	22.0	-2.0	nt	nt	nt	nt
O=S(=O)(Nc1ccc(Cc2ccncc2)cc1)c1ccc(Cl)c(Cl)c1	3.6	-3.4	1.4	31.0*	-2.1	-2.4	32.1*	15.6*
COC(=O)[C@@]12CCCCC=C1N(CCc1ccc(Cl)cc1)C(=O)[C@H]2CC(=O)NCCCCc1ccccc1	nt	nt	15.1	-0.2	nt	nt	nt	nt
CCOc1ccc(C2SCC(=O)Nc3c2c(=O)[nH]n3C2CCCCCC2)cc1 (stereo not given)	8.8	3.7	1.9	50.6*	10.7	-10.1	4.6	-3.4
CCC(C)(C)C(=O)N1CCC(C(=O)NC2CCCc3ccccc32)CC1 (stereo not given)	nt	nt	-7.9	10.1	nt	nt	nt	nt
Oc1ccc(/C=N/Nc2nccnc2Cl)c(O)c1	8.4	68.0*	5.0	24.7*	2.5	-1.1	33.2*	23.9*
Cc1ccccc1NC(=S)Nc1cccc2cnccc12	-0.2	5.1	10.2	2.7	-17.3	-15.6	nt	nt
SMILES	PfHsp40 rescue	BJeLR viability	CCHFV vOTU inh	PrPC surface inh	Y pestis TopoI	PrP UTR inh	PrPC confirm	LD9 tox
COc1cc2sc3cc(NCc4ccc5c(c4)OCO5)ccc3c(=O)c2cc1OC	0.6	nt	-22.7	39.1*	37.0	-17.1	67.0*	3.0
NC(=O)c1cc(NC(=O)c2ccc(NS(=O)(=O)c3cccs3)cc2)cc(C(N)=O)c1	-0.5	-1.2	9.4	32.6*	-0.4	-9.5	34.6*	3.7
C=CCN1C(C(=O)OC)CN(Cc2cn(CCC3OCCO3)nn2)CCS1(=O)=O (stereo not given)	nt	nt	-8.5	-2.6	nt	nt	nt	nt
CC(N)C(=O)NC1C2C(=C(O)CC(O)C2O)C(=O)OC1(C)C(Cl)Cl (stereo not given)	7.7	nt	-20.9	93.5*	-0.2	21.7	99.8*	25.6*
Cc1ccc(-c2cc(-c3nnc(SCC(=O)Nc4ccc(OCc5ccccc5)cc4)n3N)[nH]n2)cc1	nt	nt	-4.0	3.2	nt	nt	nt	nt
Cc1ccc(-n2c(C)cc(C(=O)CSc3nncs3)c2C)cc1	-1.8	20.9	-1.0	38.9*	-1.5	-51.6	34.2*	1.5
COC(=O)c1ccc2nc(-c3cccc(Br)c3)c(Cc3cccc(Cl)c3)n2c1	nt	nt	20.0	2.9	nt	nt	nt	nt
CN(C)S(=O)(=O)Oc1cccc(C(=O)Nc2ccccc2Cl)c1	0.2	3.9	-2.7	3.6	-1.4	-46.1	nt	nt
CCc1nc2ccccc2c(C(=O)OCC(=O)Nc2cccc(S(=O)(=O)N3CCOCC3)c2)c1C	-0.1	1.9	6.1	26.2*	3.4	-19.2	12.1	10.3*
C[C@@H]1O[C@@H](O[C@H]2C[C@@H](O)[C@]3(CO)[C@@H]4C(CC[C@]3(O)C2)[C@@]2(O)CC[C@H](C3COC(=O)C3)[C@@]2(C)C[C@H]4O)[C@H](O)[C@H](O)[C@H]1O (stereo not given in full)	1.7	nt	-1.5	-2.3	-0.1	48.4	nt	nt
Cc1cccc(Nc2nc(NCc3ccco3)c3ccccc3n2)c1	-0.8	14.2	14.1	29.7*	-18.2	-41.1	31.4*	29.3*
O=C(NC(=S)NCCO)c1sc2ccccc2c1Cl	0.5	2.6	7.8	77.5*	0.8	-50.6	79.8*	-4.0
CCN(C(=O)COC(=O)c1ccccc1Nc1ccccc1)c1c(N)n(Cc2ccccc2)c(=O)[nH]c1=O	1.0	nt	19.9	33.2*	33.6	-15.1	23.9	-2.7
COCCCN1C(=O)C(=O)/C(=C(/O)c2ccc(OCC(C)C)cc2C)C1c1cccnc1 (stereo not given)	2.1	2.5	15.7	25.7*	-6.4	-25.7	36.4*	-7.7
COc1ccc(Nc2nnc(-c3ccc(O)cc3)c3ccccc23)cc1C(N)=O	-2.1	-3.4	2.9	94.4*	4.8	-6.4	99.1*	3.2
O=c1c(Br)c(Br)cnn1-c1ccccc1	1.6	nt	11.8	32.7*	-8.7	-7.1	80.2*	97.7*
CCOC(=O)CSc1nc(C(C)(C)C)nc2ccccc12	-0.6	6.1	12.3	31.7*	17.6	7.7	58.3*	0.6
O=[N+]([O-])c1ccc(-c2cnc(SC(c3ccccc3)c3ccccc3)[nH]2)cc1	0.8	3.2	-1.9	1.8	-8.5	-7.5	nt	nt
CCN(C(=O)[C@@H](C1CC1)[C@@H](O)c1ccc(C(C)=O)cc1)c1ccccc1	nt	nt	-1.9	-5.5	nt	nt	nt	nt
